In PubChem BioAssay AID651784 (National Center for Advancing Translational Sciences (NCATS), 2012):
Where “and” joins values, the source holds several entries; their conditions need not be identical. Equal values may be shown once. Results filed as inconclusive are left out. Calls of active or inactive are those of the source. The call rests on the fitted dose curve; in most records, active means well fitted inhibition curve with a large enough effect; inconclusive means small, poorly fitted or top-dose-only effect; inactive means no such curve, though single readings can be large or run the other way.

Experiment: Acumen qHTS Assay for Inhibitors of the mTORC1 Signaling Pathway in MEF (Tsc2-/-, p53-/-) Cells: Hit Validation;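 further: phospho-rpS6 Ser235/236 immunofluorescence normalized to propidium iodide cell count; nearly all actives have a fitted effect of over 65% in size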;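 on activity change, negative = inhibition: cells exposed to compound for 24 hours; plate controls were DMSO for no effect and 7.5 nM rapamycin control for full effect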
Conditions: Acumen imaging; activity change, negative = inhibition: at 37.3 µM (top of the series)
Potency means the concentration at half of the fitted maximal effect.

| Structure (SMILES) | activity change, negative = inhibition | Potency |
| --- | --- | --- |
| Cc1nn(CC(=O)N2CCN(c3ccccc3F)CC2)c(=O)c2cccn12 | 2.89% |  |
| COc1ccc(NC(=O)CSc2nc3ccccc3n2Cc2cccc(OC)c2)cc1 | -5.71% |  |
| COc1cccc(-c2nc(SCC(=O)NCC3CCCO3)c(-c3ccc(F)cc3)[nH]2)c1 (stereo not drawn) | -3.33% |  |
| O=C(NCc1ccccc1)c1nc(S(=O)(=O)Cc2ccccc2)ncc1Cl |  | 5.85 µM (active) |
| CCN(CCCNC(=O)c1cc2c(=O)[nH]c3ccc(C)cc3c2s1)Cc1ccccc1 | -139% |  |
| CCS(=O)(=O)c1oc(-c2ccc(F)cc2)nc1S(=O)(=O)c1ccc(Br)cc1 |  | 4.14 µM (active) |
| CCOc1cccc(C2CC(=O)Nc3cc4c(cc32)OCCO4)c1 (stereo not drawn) | -113% |  |
| COc1cc(Cl)c(C)cc1NC(c1ccccc1)c1nnc(-c2ccccc2Cl)o1 (stereo not drawn) | -9.11% |  |
| Cc1ccc(NC(=O)Nc2cccs2)c(C)c1 | -40.4% |  |
| CC(C)OCCCn1c(=O)c2ccccc2n2c(-c3ccc(F)cc3)nnc12 | 17.3% |  |
| CC(C)Oc1ccc(CNC(=O)c2ccc3nc(SCc4ccc(F)cc4)n(C)c3c2)cc1 | -8.96% |  |
| COc1ccc(OCC(=O)NCc2ccc3c(c2)CCN3C(=O)c2cccc(C)c2)cc1 | -87.8% |  |
| COc1ccc(OC)c(Nc2c3c(nc4ccccc24)CCC3)c1 |  | 3.29 µM (active) |
| Cc1cccn2c(Nc3ccccc3)c(-c3cccs3)nc12 | 26.1% |  |
| COc1cc(C)ccc1OCCn1c(-c2ccc(Cl)cc2)nc2ccccc2c1=O | -1.14% |  |
| CCCCOc1ccccc1C1CC(=O)Nc2ccc3ccccc3c21 (stereo not drawn) | -10.2% |  |
| COc1ccccc1NC(=O)c1sc(-c2ccc(Cl)cc2)cc1N | 1.3% |  |
| Cc1ccc(C)c(S(=O)(=O)NCC(c2ccco2)S(=O)(=O)c2ccc(F)cc2)c1 (stereo not drawn) | -16.2% |  |
| CCCc1oc2ccc(NS(=O)(=O)c3ccc(OCC)cc3)cc2c1C(=O)OCC |  | 4.14 µM (active) |

| Structure (SMILES) | activity change, negative = inhibition | Potency |
| --- | --- | --- |
| Cc1ccc(CN(Cc2cccn2-c2nnc(N3CCCC3=O)s2)C(=O)Nc2ccccc2C(F)(F)F)cc1 | -12.7% |  |
| COC(=O)CN1C(=O)C(C)(C)c2cc(S(=O)(=O)Nc3ccc(Br)cc3F)ccc21 |  | 9.27 µM (active) |
| Cc1cc(C)c(/C=C2\C(=O)Nc3ccccc32)[nH]1 | 0.812% and 7.57% |  |
| CCCCS(=O)(=O)c1oc(-c2ccc(F)cc2)nc1S(=O)(=O)c1ccc(C)cc1 |  | 4.65 µM (active) |
| COc1ccc(C(=O)Nc2ccc(OCc3cc(=O)n4ccccc4n3)cc2)cc1 | 7.16% |  |
| COc1ccc(-c2nc(CCNC(=O)c3c(F)cccc3Cl)cs2)cc1 | -0.104% |  |
| CCN(c1ccccc1)S(=O)(=O)c1ccc(NC(=O)c2nc(S(C)(=O)=O)ncc2Cl)cc1 |  | 4.14 µM (active) |
| CCCCNC(=O)CSc1nc2nc(C)c(Cc3ccccc3C)c(C)n2n1 | 7.74% |  |
| CC(C)c1ccc(NS(=O)(=O)c2ccc3nc(-c4ccccc4)[nH]c3c2)cc1 | -0.821% |  |
| CC(=O)Nc1ccc(NC(=O)c2nc(S(=O)(=O)Cc3ccc(F)cc3)ncc2Cl)cc1 |  | 2.61 µM (active) |
| CCOC(=O)N1CCN(Cc2nc3cc(NC(=O)CC(C)C)ccc3n2C(C)C)CC1 |  | 2.61 µM (active) |
| CCC(=O)C1=C(c2ccc(F)cc2)N(C(=O)CC)n2cnnc2S1 | -29.5% |  |
| CCc1ccc(S(=O)(=O)c2c(C(=O)c3ccc(C)c(C)c3)cnc3ccccc23)cc1 | 5.96% |  |
| CC(=O)Nc1cccc(NC(=O)C(=O)NCCc2sc(-c3ccccc3)nc2C)c1 |  | 0.329 µM (active) |
| COc1ccc(C2CC(=O)c3c([nH]c(C(=O)OC4CCCCCC4)c3C)C2)cc1OC (stereo not drawn) | 8.05% |  |
| Cc1ccc2nc(-c3cccc(NC(=O)c4cccc5ccccc45)c3)oc2c1 | -72.4% |  |
| Cc1nc2scc(C)n2c(=O)c1S(=O)(=O)Nc1ccc(N2CCOCC2)c(Cl)c1 |  | 1.47 µM (active) |
| Cc1noc(/C=C/N(C)C)c1S(=O)(=O)N1CCCC(C(=O)Nc2ccc(F)cc2F)C1 (stereo not drawn) |  | 1.85 µM (active) |
| O=C(Cn1c(=O)c2ccccc2n(CC(=O)Nc2ccc(Cl)cc2)c1=O)NCCc1ccccc1 | 0.576% |  |
